Drawing on PubChem BioAssay (EPA / NIEHS), this text covers outcome for 37 molecules.

The structures appear in SMILES notation. Records with an inconclusive call do not appear. Calls of active or inactive are those of the source. Rule for the calls: active = hit-call score of the fitted dose curve at least 0.9, where 1 is the maximum; inconclusive = response in the unintended direction; inactive = score below 0.9.

Retinoic acid receptor RXR-alpha (Homo sapiens), sequence (P19793 whole entry, looked up, the tested form may be a part): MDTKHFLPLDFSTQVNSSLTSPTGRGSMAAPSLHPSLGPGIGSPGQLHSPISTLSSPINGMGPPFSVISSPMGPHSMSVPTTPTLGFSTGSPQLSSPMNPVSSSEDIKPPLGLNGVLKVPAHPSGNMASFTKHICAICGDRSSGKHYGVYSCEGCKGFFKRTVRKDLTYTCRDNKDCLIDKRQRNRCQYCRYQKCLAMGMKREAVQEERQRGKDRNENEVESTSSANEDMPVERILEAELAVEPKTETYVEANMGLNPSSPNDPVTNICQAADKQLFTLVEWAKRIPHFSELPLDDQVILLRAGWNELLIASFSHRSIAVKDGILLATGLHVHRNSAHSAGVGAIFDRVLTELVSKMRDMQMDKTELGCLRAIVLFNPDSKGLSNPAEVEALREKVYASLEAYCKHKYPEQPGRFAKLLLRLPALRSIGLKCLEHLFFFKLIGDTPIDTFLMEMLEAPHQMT
human RAR-related Orphan Receptor gamma (RORg), RORC (gene 6097), sequence (P51449 whole entry, looked up, the tested form may be a part): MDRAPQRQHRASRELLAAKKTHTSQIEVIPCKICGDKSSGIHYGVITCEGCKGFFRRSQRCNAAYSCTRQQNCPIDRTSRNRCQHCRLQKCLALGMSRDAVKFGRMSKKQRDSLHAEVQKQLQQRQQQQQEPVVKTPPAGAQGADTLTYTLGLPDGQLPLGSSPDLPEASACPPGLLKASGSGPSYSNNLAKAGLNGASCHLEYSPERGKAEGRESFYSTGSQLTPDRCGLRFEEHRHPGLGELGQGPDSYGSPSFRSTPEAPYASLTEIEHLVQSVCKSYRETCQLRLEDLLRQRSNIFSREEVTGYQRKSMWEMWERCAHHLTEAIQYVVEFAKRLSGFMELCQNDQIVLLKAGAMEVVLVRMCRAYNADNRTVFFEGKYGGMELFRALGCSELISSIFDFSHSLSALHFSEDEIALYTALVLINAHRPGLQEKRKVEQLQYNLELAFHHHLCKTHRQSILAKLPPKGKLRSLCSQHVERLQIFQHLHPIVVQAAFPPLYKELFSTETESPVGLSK

The target of the first test is human RAR-related Orphan Receptor gamma (RORg), RORC (gene 6097) (UniProt P51449). The experiment in a line: ATG_RORg_TRANS: Attagene TRANS-FACTORIAL HepG2 Assay for human RAR-related Orphan Receptor gamma (RORg) (AID 2283011). A digest of the protocol:
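Chimeric RORg-Gal4 transactivation in transfected HepG2; 24 h exposure; RT-PCR/capillary electrophoresis readout of reporter mRNA, DMSO baseline.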
For the molecule `COc1ccc(C(Cl)=C(c2ccc(OC)cc2)c2ccc(OC)cc2)cc1`, the molecule was called inactive.

As to `Clc1nc2ccccc2s1`, the result was inactive.

Take `CCCCCCC(O)CO` (stereo not given): the molecule was called inactive.

As to `CC1=CC[C@H]2C[C@@H]1C2(C)C`, the call was inactive.

As to `CO[Si](CCC1CCC2OC2C1)(OC)OC` (stereo not given), the outcome was inactive.

Turning to `CC(=O)Oc1ccc(C(C)=O)cc1`, the call was inactive.

Turning to `Nc1cccc(C(F)(F)F)c1`, the result was inactive.

As to `O=Cc1ccc(CO)o1`, the molecule was classed as inactive.

Turning to `Cc1cc(C)c(C(=O)O)c(C)c1`, the call was inactive.

`CC(C)c1ccc(C#N)cc1`: the outcome was inactive.

Take `C[Si](C)(CCCN)O[Si](C)(C)CCCN`: the outcome was inactive.

On to `SCCc1cnccn1`, for which the call was inactive.

For `CC(=O)Nc1nnc(S(N)(=O)=O)s1`, the molecule was called inactive.

For the molecule `CCCCCCCCO[C@@H]1O[C@H](CO)[C@@H](O)[C@H](O)[C@H]1O`, the molecule was called inactive.

Consider `CC(C)c1ccc(C=O)cc1`, for which the call was inactive.

As to `Cc1ccc([N+](=O)[O-])cc1S(=O)(=O)O`, the molecule was called inactive.

For `O=C(C=Cc1ccccc1)OCc1ccccc1`, the molecule was called inactive.

Turning to `CCCCCCCCCCCCCOP(=O)(O)O`, the outcome was inactive.

In the case of `CC/C=C\C/C=C\C/C=C\CCCCCCCC(=O)O`, the result was inactive.

For `C=CC(C)(C)C`, the call was inactive.

For the molecule `CCCCCCCCCCCCCCCCCC#N`, the molecule was classed as inactive.

As to `CCCCCc1ccc(Cl)cc1`, the molecule was called inactive.

Take `CCN(CC#N)c1cccc(C)c1`: the molecule was called inactive.

`Cc1cccc(C(=O)O)c1`: the molecule was classed as inactive.

As to `C=COCCCC`, the molecule was classed as inactive.

For `CC=CC(=O)N(CC)c1ccccc1C`, the molecule was called inactive.

Take `C=C(C)C(=O)OCCO`: the outcome was inactive.

As for `CC(=O)OCC(C)OC(C)=O` (stereo not given), the call was inactive.

For the molecule `c1ccc(CNCc2ccccc2)cc1`, the call was inactive.

As for `O=c1[nH]c(=O)c2[nH]c(=O)[nH]c2[nH]1`, the result was inactive.

Turning to `NC(CO)(CO)CO`, the result was inactive.

With `CCC(C)C=O` (stereo not given), the result was inactive.

Regarding `[Cl][In]([Cl])[Cl]`, the molecule was classed as inactive.

Consider `CC(C)=CC1CC(C)CCO1` (stereo not given), for which the molecule was classed as inactive.

For the molecule `C[C@]12C=CC(=O)C=C1CC[C@@H]1[C@@H]2[C@@H](O)C[C@@]2(C)[C@H]1CC[C@]2(O)C(=O)CO`, the outcome was inactive.

For `CCCc1ccc(OC)cc1`, the outcome was inactive.

With `CC(=O)OCc1ccco1`, the outcome was inactive.

The target in the next test is Retinoic acid receptor RXR-alpha (Homo sapiens) (UniProt P19793). Briefly: ATG_RXRa_TRANS: Attagene TRANS-FACTORIAL HepG2 Assay for human Retinoid X Receptor alpha (RXRa) (AID 2283012). A digest of the protocol:
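Transient transfection of human HepG2 with multiple GAL4-UAS reporter constructs; 24 h compound exposure; total RNA isolated, reverse-transcribed, PCR-amplified, 6-FAM labelled, HpaI-cut, resolved by capillary electrophoresis. Positive-direction fit versus DMSO.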
For `COc1ccc(C(Cl)=C(c2ccc(OC)cc2)c2ccc(OC)cc2)cc1`, the result was inactive.

Consider `Clc1nc2ccccc2s1`, for which the molecule was called inactive.

On to `CC1=CC[C@H]2C[C@@H]1C2(C)C`, for which the result was inactive.

Regarding `CO[Si](CCC1CCC2OC2C1)(OC)OC` (stereo not given), the result was inactive.

For `CC(=O)Oc1ccc(C(C)=O)cc1`, the outcome was inactive.

`C[Si](C)(CCCN)O[Si](C)(C)CCCN`: the molecule was called inactive.

As to `SCCc1cnccn1`, the result was inactive.

For `CC(=O)Nc1nnc(S(N)(=O)=O)s1`, the call was inactive.

For `CCCCCCCCO[C@@H]1O[C@H](CO)[C@@H](O)[C@H](O)[C@H]1O`, the molecule was classed as inactive.

For `CC/C=C\C/C=C\C/C=C\CCCCCCCC(=O)O`, the molecule was classed as inactive.

In the case of `C=CC(C)(C)C`, the result was inactive.

As to `CCCCCCCCCCCCCCCCCC#N`, the outcome was inactive.

Take `CC(C)=CC1CC(C)CCO1` (stereo not given): the molecule was called inactive.
